# HIV RNase H inh-1 = inhibitors of HIV-1 reverse transcriptase RNase H; P04585; inhibition, % at 10 µM; RT-RNase H RNA/DNA duplex cleavage, fluorescence; actives 1.9% (n = 65,000); in the data active means inhibition above about 50%
# HIV RNase H inh-2 = confirmation of HIV-1 reverse transcriptase RNase H inhibitors | shares compounds with HIV RNase H inh-1 | Recombinant RT RNase H, fluorescent RNA/DNA duplex cleavage | inhibition, % at 10 µM | actives 39% (n = 1,000); in the data active means inhibition above about 48%; inconclusive means no clear call, values can overlap the other calls
# Active calls of the source: *; ? = inconclusive. This is one part of a sample in which hits are shown more often than they occur.
SMILES,HIV RNase H inh-1,others
CCCC(=O)Nc1cnc(NC(=O)c2cccc(F)c2)cc1C,-4,
COC(=O)C1=C(C)N(c2cc(Cl)cc(Cl)c2)C(=O)C1,-7,
CCOc1cccc(NC(=O)c2ccc(S(=O)(=O)N3CCCC3)cc2)c1,3,
COc1ccc(N2CCN(Cc3cc(=O)oc4cc(-c5ccccc5)c(O)cc34)CC2)cc1,92*,HIV RNase H inh-2=69*
O=C(NC(Cc1ccccc1)c1nc2ccccc2[nH]1)C1CC(=O)N(c2ccc3c(c2)OCCO3)C1 (stereo unspecified),-1,
COc1ccc(OC)c(NC(=O)C(CC(=O)O)NCc2ccco2)c1 (stereo unspecified),7,
O=C(CSc1ncnc2sc3c(c12)CCCCC3)NCc1ccco1,-12,
O=C(Nc1ccc(N2CCOCC2)cc1)NC1CCCCC1,10,
CN(C/C(O)=C(\C#N)c1ccccc1)C1CCCCC1,-5,
COc1ccc(S(=O)(=O)N2CCN(Cc3ccccc3)CC2)cc1,-4,
O=C(CSc1nnnn1-c1ccc2c(c1)OCCO2)Nc1nc2c(s1)CCCC2,-5,
O=C1CC(N(Cc2ccco2)C(=O)Nc2ccc(F)cc2)C(=O)N1c1ccc(F)cc1 (stereo unspecified),-7,
Cc1cccc(N2CC34C=CC(O3)C(C(=O)O)C4C2=O)c1 (stereo unspecified),-8,
O=c1[nH]c(=O)n(Cc2ccccc2)c2nc(-c3ccco3)cc(C(F)(F)F)c12,3,
COc1ccc(-n2c(C)cc(C(=O)COc3ccc(-n4cnnn4)cc3)c2C)cc1,53*,HIV RNase H inh-2=24
CCOc1ccccc1NC(=O)c1ccccc1-c1nc(-c2ccccc2OC)no1,-1,
Cc1ccc(C2C(C#N)=C(N)SC(N)=C2C#N)cc1,67*,HIV RNase H inh-2=26
O=C(Nc1ccccc1-c1ccccc1)C1CCCN(c2ncccn2)C1 (stereo unspecified),-39,
O=C1CC(Sc2ncccn2)C(=O)N1c1ccccc1C(F)(F)F (stereo unspecified),70*,HIV RNase H inh-2=0
Clc1ccc(COn2nnc3ccccc32)c(Cl)c1,-60,
Cc1cccc(NC(=O)CSc2nnc(-c3ccc(S(=O)(=O)N4CCCC4)cc3)o2)c1,3,
CCOC(=O)N1CCN(C(=O)c2cn(CC)c3cc(N4CCN(C)CC4)c(F)cc3c2=O)CC1,10,
O=CN1CCN(C(C(=O)NC2CCCC2)c2ccc(Cl)cc2)CC1 (stereo unspecified),-5,
CC1(O)c2ccccc2C(=O)N1CCc1ccccc1F (stereo unspecified),89*,HIV RNase H inh-2=16
CCN1CCN(c2nc(C)nc3c2sc(=S)n3C)CC1,90*,HIV RNase H inh-2=65*
SMILES,HIV RNase H inh-1,others
CC(OC(=O)c1ccncc1)C(=O)Nc1cccc(Cl)c1 (stereo unspecified),-17,
O=C(O)C1CSCN1S(=O)(=O)c1cccc2nsnc12 (stereo unspecified),62*,HIV RNase H inh-2=-3
Cc1cc(C(=O)Nc2sc(C)c(C)c2C#N)c(C)o1,6,
CCOc1ccc(N2C(=O)CC(Sc3nccc(C)n3)C2=O)cc1 (stereo unspecified),-17,
CC1CCN(C(=O)CSc2nnc(-c3cc4ccccc4cc3O)n2Cc2ccco2)CC1,17,
COc1cc(CNc2ccc(N3CCOCC3)c(C(=O)O)c2)ccc1OCC(N)=O,2,
O=C(CSc1ccccc1)Nc1cccnc1,0,
CCn1ncc(C2=NOC(C(=O)Nc3c(C)n(C)n(-c4ccccc4)c3=O)C2)c1C (stereo unspecified),-9,
COc1cc(S(=O)(=O)Nc2ccccc2C)ccc1Cl,-56,
CC1(C)CCCN(C(=O)c2coc(=O)c(Br)c2)C1,20,
Cc1ccc(SCc2cn3c(C)csc3n2)cc1,-22,
COc1ccc(OC)c(S(=O)(=O)N2c3cc(F)ccc3CCC2C)c1 (stereo unspecified),-52,
COc1ccc(-n2ccnc2SCC(=O)Nc2ccc(OC)cc2OC)cc1,-17,
COc1ccc2[nH]cc(CCN(C)C)c2c1,-1,
C/C(Cl)=C/CSc1nc2c(c(=O)[nH]c(=O)n2C)n1C(C)C,-21,
COc1ccc(-c2cc(C(=O)Nc3cc(OC)c(OC)c(OC)c3)no2)cc1OC,80*,HIV RNase H inh-2=25
COc1ccc(-n2c(N)c(Br)c(=O)[nH]c2=O)cc1,-3,
COc1ccc(C)c2sc(N3CCCC3)nc12,-17,
CCOC(=O)c1oc2ccc(Br)cc2c1CSc1nnc(C)s1,-42,
O=C(NCCc1c[nH]c2ccccc12)C1Cc2ccccc2CN1C(=O)c1ccco1 (stereo unspecified),9,
COc1ccccc1N=c1oc2c(OC)cccc2cc1C(=O)NCc1ccco1,70*,HIV RNase H inh-2=72*
COc1ccc(C(=O)Nc2nncs2)cc1S(=O)(=O)N1CC(c2ccccc2)CC1=O (stereo unspecified),10,
COc1cccc(NC(=O)[C@@H]2CCCN2C(=O)C2CCN(S(=O)(=O)c3ccc(C)cc3)CC2)c1,-3,
O=C(OCC(F)(F)C(F)F)c1ccccc1C(=O)Oc1ccc(F)cc1F,-43,
COC(=O)c1ccsc1NC(=O)C1=COCCO1,-24,
S=C(Nc1ccccn1)c1ccccn1,73*,HIV RNase H inh-2=68*
